The list shows a part of the results. Active and inactive are the calls of the source. Unless noted, no stated cut-off is given here; in the data, active means response below about 75% or above about 130%; inactive means in between.

Data on eleven compounds can be found in PubChem BioAssay.

In test [1] the target is Regulator of G-protein signaling 16 (Homo sapiens) (UniProt O15492). The test can be described thus: small molecules altering RGS protein interactions with GNAO1 – biochemical, multiplexed beads, flow cytometry, RGS4/7/8/16/19, primary screen (AID 1504).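 Further: fluorescently labeled Galpha-o bound to GDP with aluminium fluoride binding biotinylated RGS beads.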 The following applies: multiplexed bead flow cytometry, measured here: RGS16 interaction, at 10 µM. On the technique in general: In flow cytometry, cells or beads pass a laser one at a time.

The target of test [2] is Regulator of G-protein signaling 19 (Homo sapiens) (UniProt P49795). The test is described as above. The conditions noted are these: multiplexed bead flow cytometry, measured here: RGS19 interaction, at 10 µM.
Test [3] has as its target Regulator of G-protein signaling 7 (Homo sapiens) (UniProt P49802). Described as above. The following applies: multiplexed bead flow cytometry, measured here: RGS7 interaction, at 10 µM.
In test [4] the target is Regulator of G-protein signaling 8 (Homo sapiens) (UniProt P57771). The description is as above. The conditions noted are these: multiplexed bead flow cytometry, measured here: RGS8 interaction, at 10 µM.
Test [5] in a line: interference with biotin-avidin bead interaction – biochemical, flow cytometry, bead-based, counter-screen for RGS protein interaction modulators (AID 1783;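 active means inhibition above 50%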;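 further: median green fluorescence of gated singlet beads compared with DMSO control wells; 0% = DMSO wells and 100% = complete loss of bead fluorescence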). The conditions noted are these: streptavidin beads, fluorescein-biotin binding; at 10 µM, stronger effect = higher value.
Test [6] deals with Guanine nucleotide-binding protein G(o) subunit alpha (Homo sapiens) (UniProt P09471). In words: retest of RGS8-Galphao interaction hits – biochemical, multiplexed bead flow cytometry, single concentration, confirmation (AID 1836; in the data active means binding response below about 72% or above about 130%; inactive means in between;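 further: Galphao activated as GDP AlF4 complex before binding bead RGS8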). The following applies: bead-based flow cytometry RGS8-Galphao binding, fluorescence; at 10 µM; actives lie on both sides.
Guanine nucleotide-binding protein G(o) subunit alpha (Homo sapiens), sequence (P09471 whole entry, looked up): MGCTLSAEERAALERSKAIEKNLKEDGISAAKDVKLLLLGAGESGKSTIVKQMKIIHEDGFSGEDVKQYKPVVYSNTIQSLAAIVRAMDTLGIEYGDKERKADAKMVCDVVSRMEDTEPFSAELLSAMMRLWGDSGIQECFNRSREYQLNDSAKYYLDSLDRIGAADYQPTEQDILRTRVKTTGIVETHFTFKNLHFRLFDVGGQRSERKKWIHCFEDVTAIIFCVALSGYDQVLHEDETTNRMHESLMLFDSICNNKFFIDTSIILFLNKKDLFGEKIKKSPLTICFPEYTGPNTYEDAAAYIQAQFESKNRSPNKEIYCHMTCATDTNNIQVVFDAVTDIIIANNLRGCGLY
For test [7] the target is unchanged. In words: retest of RGS7-Galphao interaction hits – biochemical, multiplexed bead flow cytometry, single concentration, confirmation (AID 1837).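 Further: fluorescent Galphao activated with GDP and aluminum fluoride binding bead-coupled RGS7.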 The conditions noted are these: bead-based flow cytometry RGS7-Galphao binding; at 10 µM; actives lie on both sides.
The target in test [8] is Regulator of G-protein signaling 16 (Homo sapiens) + Guanine nucleotide-binding protein G(o) subunit alpha (Homo sapiens) (UniProt O15492+P09471). In words: RGS16 and Galphao interaction regulators – biochemical, single concentration, multiplexed bead flow cytometry, confirmation (AID 1838; in the data active means response below about 74% or above about 130%; inactive means in between;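 further: Galphao activated as the GDP aluminium fluoride complex binding bead-coupled RGS16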). The following applies: bead-based flow cytometry, at 10 µM, actives lie on both sides.
Regulator of G-protein signaling 16 (Homo sapiens) + Guanine nucleotide-binding protein G(o) subunit alpha (Homo sapiens), sequence (O15492 whole entry, looked up): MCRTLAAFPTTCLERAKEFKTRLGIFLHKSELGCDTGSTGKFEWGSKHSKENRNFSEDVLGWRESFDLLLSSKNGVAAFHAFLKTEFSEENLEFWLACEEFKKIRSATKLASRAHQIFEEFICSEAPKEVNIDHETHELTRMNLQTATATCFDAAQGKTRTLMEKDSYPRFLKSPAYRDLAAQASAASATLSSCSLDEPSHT
Regulator of G-protein signaling 16 (Homo sapiens) + Guanine nucleotide-binding protein G(o) subunit alpha (Homo sapiens), sequence (P09471 whole entry, looked up): as the sequence (P09471 whole entry, looked up) above

For test [9], the target named is Guanine nucleotide-binding protein G(o) subunit alpha (Homo sapiens) (UniProt P09471). The test can be described thus: RGS4 and Galphao interaction regulators – biochemical, single concentration, multiplexed bead flow cytometry, confirmation (AID 1840; in the data active means binding response below about 74% or above about 130%; inactive means in between). The following applies: at 10 µM, actives lie on both sides.
Test [10] addresses Guanine nucleotide-binding protein G(o) subunit alpha (Homo sapiens) + Regulator of G-protein signaling 19 (Homo sapiens) (UniProt P09471+P49795). The test can be described thus: RGS19 interaction with Gαo, hit retest – biochemical, single point, multiplexed bead flow cytometry, confirmation (AID 1841; in the data active means response below about 50% or above about 160%; inactive means in between;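 further: 100% = no compound control and 0% = blank background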). The following applies: bead-based flow cytometry RGS19-Galphao binding; at 10 µM; actives lie on both sides.

Guanine nucleotide-binding protein G(o) subunit alpha (Homo sapiens) + Regulator of G-protein signaling 19 (Homo sapiens), sequence (P09471 whole entry, looked up): as above
Guanine nucleotide-binding protein G(o) subunit alpha (Homo sapiens) + Regulator of G-protein signaling 19 (Homo sapiens), sequence (P49795 whole entry, looked up): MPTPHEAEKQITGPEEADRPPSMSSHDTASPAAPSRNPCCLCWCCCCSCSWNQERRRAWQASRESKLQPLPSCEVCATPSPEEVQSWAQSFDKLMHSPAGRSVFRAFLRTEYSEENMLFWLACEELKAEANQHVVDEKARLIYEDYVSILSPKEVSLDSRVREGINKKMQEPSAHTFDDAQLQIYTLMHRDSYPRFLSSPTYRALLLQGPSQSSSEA

In the case of `Cc1ccc(Cn2ccc(NC(=O)c3cc(C(C)C)on3)n2)cc1`, the RGS16–Galpha-o binding response in test [1] stood at 47.2%. For the same compound, in test [2], the RGS19–Galpha-o binding response was -20%. Also, the RGS7–Galpha-o binding response in test [3] worked out at 43.9%. This compound returned an RGS8–Galpha-o binding response in [4] of 55.8%.
Consider `O=C(Nc1ccccc1)c1cc2ccccc2[nH]1`, for which the RGS16–Galpha-o binding response in test [1] turned out to be 13.8%. The RGS19–Galpha-o binding response in test [2] is -785%. The RGS7–Galpha-o binding response in [3] is 89.9%. Moreover, the RGS8–Galpha-o binding response in test [4] was determined as 67.8%. For the same compound, the inhibition in [5] was 0.6% (inactive). The binding response (% of control) in test [6] was 105% (inactive); in test [9], 106% (inactive). Further, the figures for the response (percent of control binding) in [7] and in [10] were 103% (inactive) and 99.5% (inactive), respectively. Besides, the response (% of control binding) in test [8] is 106% (inactive).
Turning to `CCCC1C(c2ccccc2)C(C#N)(C#N)C2(C#N)CC1(N)NC2=O` (stereo not given), the RGS16–Galpha-o binding response in test [1] was 178%. In test [2], the RGS19–Galpha-o binding response amounted to 474%. For the same compound, the RGS7–Galpha-o binding response in [3] amounted to 152%. In [4], this compound registered an RGS8–Galpha-o binding response of 116%. In addition, the inhibition in test [5] was 0.8% (inactive). Also, the binding response (% of control) in test [6] and in [9] was 103% (inactive) in each case. Also, the response (percent of control binding) in test [7] and in test [10] was 105% (inactive) throughout. For the same compound, the response (% of control binding) in test [8] is 102% (inactive).
As for `O=C(Nc1cccc(-c2nc3ccccc3[nH]2)c1)c1ccc(C(=O)Nc2cccc(-c3nc4ccccc4[nH]3)c2)cc1`, the RGS16–Galpha-o binding response in test [1] amounted to 219%. The RGS19–Galpha-o binding response in test [2] was determined as 436%. The RGS7–Galpha-o binding response in [3] is 495%. This compound came in with an RGS8–Galpha-o binding response in [4] of 112%. Also, the inhibition in [5] was 1% (inactive). The binding response (% of control) in test [6] was 104% (inactive); in test [9], 108% (inactive). The values for the response (percent of control binding) in [7] and in test [10] were 126% [activator] (active) and 217% (active), respectively. In test [8], the response (% of control binding) is 131% [activator] (active).
Consider `COC(=O)c1ccccc1OCC(=O)N1CCN(c2ccc(Cl)cc2)CC1`, for which the RGS16–Galpha-o binding response in [1] was found to be 461%. Further, the RGS19–Galpha-o binding response in [2] was determined as 7560%. In addition, in [3], the RGS7–Galpha-o binding response came out at 290%. For the same compound, the RGS8–Galpha-o binding response in test [4] was 132%.
`CN(C)CCNC(=O)/C(=C/c1cccc([N+](=O)[O-])c1)NC(=O)c1ccccc1`: the RGS16–Galpha-o binding response in [1] came to 219%. Moreover, the RGS19–Galpha-o binding response in [2] is -55.8%. For the same compound, the RGS7–Galpha-o binding response in test [3] came out at 113%. In test [4], this compound displayed an RGS8–Galpha-o binding response of 124%. Further, in test [5], the inhibition is -1.3% (inactive). Further, the results for the binding response (% of control) in test [6] and in [9] were 103% (inactive) and 104% (inactive), respectively. For the same compound, the response (percent of control binding) in test [7] is 105% (inactive); in test [10] it was 91.3% (inactive). In addition, the response (% of control binding) in test [8] was 101% (inactive).
For `COc1ccccc1NC(=O)CCCc1c[nH]c2ccccc12`, in test [1], the RGS16–Galpha-o binding response turned out to be 109%. Moreover, the RGS19–Galpha-o binding response in [2] came out at 78.4%. In [3], the RGS7–Galpha-o binding response was found to be 312%. This compound returned an RGS8–Galpha-o binding response in test [4] of 85%. Further, the inhibition in test [5] was 2.9% (inactive). The binding response (% of control) in [6] is 95.7% (inactive); in [9] it was 92.5% (inactive). Moreover, the response (percent of control binding) was 89.4% (inactive) in [7] and 92.9% (inactive) in test [10]. Besides, the response (% of control binding) in test [8] was 97.2% (inactive).
As for `O=C(CN1CCCCC1)N1c2ccccc2Sc2ccc(C(F)(F)F)cc21`, the RGS16–Galpha-o binding response in test [1] is -6.83%. The RGS19–Galpha-o binding response in test [2] turned out to be 241%. For the same compound, in test [3], the RGS7–Galpha-o binding response came out at 27.5%. In addition, the RGS8–Galpha-o binding response in test [4] was determined as 22.7%.
As for `CCCn1nnnc1NC(=O)COc1ccc(Cl)cc1C`, the RGS16–Galpha-o binding response in [1] stood at 2.27%. In test [2], the RGS19–Galpha-o binding response is -359%. In addition, the RGS7–Galpha-o binding response in test [3] stood at 17.1%. This compound came in with an RGS8–Galpha-o binding response in test [4] of 11.9%.
Regarding `COc1cc(C2/C(=C(\O)c3ccc4c(c3)CC(C)O4)C(=O)C(=O)N2Cc2ccco2)ccc1O` (stereo not given), the RGS16–Galpha-o binding response in test [1] is -10.7%. The RGS19–Galpha-o binding response in [2] came out at 178%. The RGS7–Galpha-o binding response in [3] came to 17.7%. In addition, in test [4], the RGS8–Galpha-o binding response came to 12.8%. For the same compound, in [5], the inhibition was 1.5% (inactive). Also, the binding response (% of control) in [6] and in test [9] was 106% (inactive) each time. The response (percent of control binding) is 110% (inactive) in test [7] and 106% (inactive) in test [10]. Moreover, the response (% of control binding) in test [8] was 109% (inactive).
With `C=CCn1c(Cn2nnc3ccccc32)nnc1SCC(=O)N/N=C/c1cc(Br)cc(OC)c1O`, in [1], the RGS16–Galpha-o binding response is -35.2%. Also, the RGS19–Galpha-o binding response in [2] was 144%. The RGS7–Galpha-o binding response in test [3] was -19.4%. For the same compound, in [4], the RGS8–Galpha-o binding response was found to be 5.17%.

Broadly, the inhibition is the change of the read-out against control, counted positive when it falls.
